FMDV inh – foot and mouth disease virus antiviral activity | FMDV antiviral cell-based qHTS | 410,000 tested, 1.2% active | AID 1159524 | Potency, µM (highest dose often 57.9 µM), without a hit: at the highest dose activity change, negative = inhibition, usual class: inhibitors; calls by dose curve; tested in HEK293T cells; also: read-out not given here; potency is read from the fitted curve at half-maximal effect; nearly all actives have a fitted effect of over 45% in size
Sm TGR block – S. mansoni TGR enzyme inhibition; Q962Y6; purified TGR, DTNB reduction, TNB absorbance 405 nm; Potency, µM (titrated, usually from 114 µM), for the others: top-dose activity change, negative = inhibition, actives largely listed as inhibitors; 360,000 tested, 3% active; also: potency is read from the fitted curve at half-maximal effect; nearly all actives have a fitted effect of over 60% in size
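First, TGR (20 nM dispensed) and NADPH were mixed with compound. Second, a 15 min room-temperature incubation followed. Third, further NADPH and then DTNB were added to start the reaction. Finally, TNB absorbance was monitored kinetically.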
TbPYK inhibitor – blocks Trypanosoma brucei pyruvate kinase; Q57TT1; TbPYK enzyme, Kinase-Glo Plus ATP luminescence, 45 min; Potency, µM (top dose mostly 76.8 µM), for the others: at the top dose activity, negative = inhibition, usual class: inhibitors; 410,000 tested, 0.12% active; AID 624173; also: potency is read from the fitted curve at half-maximal effect; nearly all actives have a fitted effect of over 50% in size
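Screened from lowest to highest concentration, compounds were pinned into TbPYK/substrate mixtures, and ADP (130 uM final) was added. Plates sat at room temperature for 45 min prior to Kinase-Glo Plus detection by luminescence.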
RE007 growth inh – less growth of the S. pombe RE007 Vpr strain. 360,000 tested, 0.21% active. S. pombe RE007 Vpr strain, BacTiter-Glo ATP luminescence, 24 h. Potency, µM (titrated, usually from 92.2 µM), without a hit: at the highest dose activity change, negative = less growth, hits mostly inhibitors. AID 651644; active = well fitted falling curve with a large enough effect; inconclusive = small, poorly fitted or top-dose-only effect; inactive = no such curve, though single readings can be large or run the other way; also: potency is read from the fitted curve at half-maximal effect; nearly all actives have a fitted effect of over 50% in size
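Fission yeast strain RE007, carrying one chromosomally integrated HIV-1 vpr copy, was seeded at OD 0.01 in PMG+AL medium with 23 nL pinned compound. After 24 h at 30 °C and 99% humidity, viability was read by BacTiter-Glo luminescence.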
HCMV inh – blocks human cytomegalovirus replication; HFF cells, HCMV-luciferase reporter, 72 h; stronger effect = lower value; activity change, negative = inhibition, % at 57.5 µM; 410,000 tested, 4.5% active; AID 1259415; in the data active = activity change below about -60%; inconclusive = no clear call, values can overlap the other calls; inactive = above about -39%
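Two-dose cell screen: HFF monolayers treated with compounds and infected with luciferase-expressing HCMV at 1 PFU/cell, 72 h at 37C, then lysed for luciferase measurement.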
FBPA Giardia inh – blocks Giardia fructose-bisphosphate aldolase activity. Potency, µM (titrated, usually from 59.6 µM), inactives show top-dose activity, negative = inhibition, usual class: inhibitors. AID 2451. purified Giardia FBPA. 290,000 tested, 0.71% active; also: potency is read from the fitted curve at half-maximal effect; nearly all actives have a fitted effect of over 55% in size
Target sequence (A8B2U2 whole entry, looked up): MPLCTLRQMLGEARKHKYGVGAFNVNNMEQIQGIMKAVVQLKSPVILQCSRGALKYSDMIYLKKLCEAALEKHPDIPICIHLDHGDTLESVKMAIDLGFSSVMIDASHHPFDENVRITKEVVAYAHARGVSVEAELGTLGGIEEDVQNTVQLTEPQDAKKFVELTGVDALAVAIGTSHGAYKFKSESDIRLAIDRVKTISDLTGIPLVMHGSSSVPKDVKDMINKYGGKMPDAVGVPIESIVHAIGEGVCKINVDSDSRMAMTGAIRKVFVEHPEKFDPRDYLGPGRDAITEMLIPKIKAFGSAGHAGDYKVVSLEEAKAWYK
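40 nM FBPA preincubated 10 min at RT with compound (up to 57.5 uM final), then substrate plus GAPDH/TPI/NAD/arsenate coupling and diaphorase/resazurin added. Fluorescence read after 20 min at RT, 525/598 nm.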
The depositor's hits bear a star; ? = inconclusive; / = no result shown; ! = not active in a repeat; [ ] = another dose, or the depositor's remark. Sampled rows, rich in hits. Any-hit rate of the full collection: about 7.7%. Unless noted, calls follow the shape of the dose curve; as a rule, active = well fitted curve in the direction sought with a large enough effect; inconclusive = small, poorly fitted or top-dose-only effect, or another doubt; inactive = no such curve, though single readings can be large; an effect the other way counts as inactive or inconclusive. % is scaled to controls: 0 for no effect and ±100 for the full control effect.

SMILES	FMDV inh	Sm TGR block	TbPYK inhibitor	RE007 growth inh	HCMV inh	FBPA Giardia inh
CCOCCSc1nc2c(c(-c3cccs3)c1C#N)CC/C2=C/c1cccs1	-6.4%	44.7µM*	-2.8%	-11.9%	-11.8	-6.7%
Cc1cccc2cc(CN(C(=S)NCC(C)C)C3CCCC3)c(=O)[nH]c12	-9.1%	1.1%	1.0%	9.1%	-18.8	4.9%
C=CCc1ccccc1OCC(O)CNC(C)C (stereo not given)	-20.6%	25.1µM*	-2.9%	-18.8%	-8.5	-2.1%
O=C(Nc1ccc(OCc2cc(=O)n3c4c(sc3n2)CCCC4)cc1)c1cccc(F)c1	0.1%	-7.9%	4.4%	/	-1.0	/
Cc1ccccc1Cc1c(C)nc2nc(SCC(=O)N(C)c3ccccc3)nn2c1C	0.0%	6.0%	-0.7%	/	-14.9	/
Cc1c(C(=O)NCc2cccc(Br)c2)oc2ccc3c(c12)C(=O)CC(C)(C)O3	12.3%	3.3%	2.2%	/	58.1	/
Cc1ccc(NC(=O)N(C2CCCCC2)C(C)c2cccnc2)cc1C (stereo not given)	-4.1%	-1.1%	-1.6%	-13.9%	-68.5*	0.1%
O=C1/C(=C/c2ccccc2)SC(=S)N1CCCC(=O)N1CCCCC1CCO (stereo not given)	?	-13.2%	4.3%	4.1%	-100.7*	/
COc1ccc(OC)c(CNc2ncnc3onc(-c4ccc(Cl)cc4)c23)c1	?	5.0%	-5.2%	/	?	/
CN1CCCCC(NC(=O)c2ccc(F)cc2)C1=O (stereo not given)	/	/	/	/	-19.3	/
CN(Cc1nc2ccccc2c(=O)[nH]1)C(=O)c1ccc(S(=O)(=O)N(C)C)cc1	-11.2%	5.3%	10.4%	-7.7%	-12.9	6.5%
CCOc1ccc(-n2c(C)c(C(=O)OC)c3cc(O)ccc32)cc1	-11.1%	-15.4%	0.2%	35.0%	-38.6	-7.4%
COc1cccc(CCNC(=O)c2ccc(Cn3c(SCc4ccccc4)nc4cccnc43)cc2)c1	-13.7%	0.8%	-0.6%	/	34.6	/
CCOC(=O)C1=Nc2ccccc2C1=[N+]=[N-]	-0.5%	-5.2%	3.0%	0.251µM*	-100.4*	-5.6%
O=C1CC(SCc2nc3ccccc3[nH]2)C(=O)N1c1cccc(F)c1 (stereo not given)	-6.9%	?	-7.0%	31.6µM*	-25.4	-18.6%
O=C(Nc1ccccn1)c1ccc(-c2ccccc2)cc1	-68.3%	10.1%	-8.9%	-26.5%	-78.3*	-20.8%
CCCC(=O)OCc1cnc(C)c2oc(=O)c(C(=O)Nc3cccc(C(F)(F)F)c3)cc12	-11.5%	-0.6%	1.8%	/	20.6	/
COc1ccccc1C(=O)N1CCC(c2noc(-c3ccc(S(=O)(=O)N4CCCC4)cc3)n2)CC1	?	6.2%	-2.2%	/	-84.2*	/
CC1=NOC(=O)/C1=C\c1ccc(-c2ccccc2Br)o1	25.1µM*	?	?	?	-9.6	-25.4%
COc1ccccc1CNC(=O)CCC(=O)N1Cc2ccccc2Oc2ncccc21	-23.9%	15.6%	-0.6%	/	3.9	/
COCCn1c(Cc2ccccc2)nnc1SCC(=O)Nc1ccccc1	23.6%	/	-9.3%	6.0%	13.3	4.0%
O=C(CCl)N(c1ccccc1)c1c[nH]c2ccccc12	?	3.16µM*	-16.5%	?	-102.9*	-0.5%
Cc1cccc(C)c1NC(=S)Nc1ccc(Cl)c(Cl)c1	2.3%	0.1%	30.0%	2.0%	-30.4	-12.7%
CC(=O)/C=N/Nc1ccccc1	-1.5%	-29.8%	-3.3%	8.0%	20.3	0.5%
Cc1ccc2c(c1)=NC(=O)/C(=C/c1c(O)[nH]c(=O)[nH]c1=O)C=2	-15.2%	?	?	9.1%	-18.7	-13.2%
SMILES	FMDV inh	Sm TGR block	TbPYK inhibitor	RE007 growth inh	HCMV inh	FBPA Giardia inh
O=C(NC[C@H](O)c1ccccc1)c1ccccc1	38.6%	/	/	/	/	1.2%
Cc1ccc(SCc2cc(=O)[nH]c(/N=C(\N)Nc3ccccc3Sc3ccccc3)n2)cc1	-17.6%	1.0%	-3.2%	-20.6%	-93.5*	1.3%
CCCCc1ccc(S(=O)(=O)N[C@H]2CC[C@@]34CCCN3C(=O)CCC[C@H]4[C@H]2CCC)cc1	/	/	/	/	-9.7	/
CCCCn1c(N)c(N(CCOC)C(=O)CSc2n[nH]c(-c3ccc(OC)cc3)n2)c(=O)[nH]c1=O	10.3%	-10.8%	9.0%	-8.1%	-76.1*	/
CC(=O)Nc1ccccc1-c1nc(CNC(=O)c2ccc(F)c(F)c2)c(C)o1	-7.9%	/	/	/	/	/
O=C1N/C(=C/c2ccco2)C(=O)N1Cc1ccccc1F	-13.7%	56.2µM*	?	-17.6%	0.2	-2.1%
Clc1ccc(OCc2nnc(SCc3nc4ccccc4[nH]3)n2Cc2ccco2)cc1	?	?	-7.2%	-1.4%	-80.4*	11.1%
COc1ccc(OC)c(N2C(=O)NC(=O)/C(=C/c3ccc([N+](=O)[O-])s3)C2=O)c1	-19.7%	3.98µM*	?	-28.9%	2.6	12.6µM*
CCN1c2ccccc2-c2nc(SCC(=O)Nc3cccc(C)c3C)ncc2S1(=O)=O	?	-0.1%	-3.3%	/	-17.4	/
Cc1ccc(N2CCN(c3nc4ccc(C(=O)c5ccccc5)cc4n4cnnc34)CC2)c(C)c1	4.9%	7.0%	4.8%[15.4 µM]	/	0.0	/
Oc1ccc2ccccc2c1CN1CC=C(c2ccccc2)CC1	5.6%	22.4µM*	-4.5%	-16.6%	14.7	-0.9%
O=C(NCCC(F)(F)F)C1=CN2CCN(Cc3cccc(Cl)c3)C(=O)N=C2O1	/	/	/	/	-1.4	/
O=C(COc1ccccc1)Nc1nnc2n1CCS2	-2.6%	0.8%	3.4%	/	-5.3	/
CCOc1cc(C=C2C(=O)NC(=O)NC2=O)ccc1OCC(=O)N1CCOCC1	-10.7%	?	?	-1.7%	-26.9	-18.7%
Cc1ccc(CN(C)C(=O)c2ccc(S(=O)(=O)N3CCCCCC3)cc2)o1	-28.4%	50.1µM*	-27.8%	6.8%	-24.5	/
COC(=O)CCCC1=CC2=CC(=O)C(C)(OC(=O)c3cccs3)C(=O)C2=CN1CCc1c[nH]c2ccccc12 (stereo not given)	-8.1%	?	2.3%	-3.9%	41.6	0.446µM*
CC(C)CN1C(=O)/C(=C/c2cccs2)NC1=S	-8.5%	-10.2%	-13.8%	-15.0%	-62.5*	-10.0%
COc1ccc(C2=NN(C(=O)CSc3nc4ncc(Cl)cc4[nH]3)C(c3ccco3)C2)cc1 (stereo not given)	5.6%	28.2µM*	-19.5%	1.0%	84.0	-5.4%
CCC(O)(CCN1CCCCC1)c1ccccc1 (stereo not given)	-1.6%	13.5%	1.4%	12.5%	4.9	3.3%
COc1ccccc1NC(=O)CSc1ccc(-c2ccccn2)nn1	3.4%	-0.6%	-3.9%	3.3%	-100.6*!	/
CCc1ccc(N/C(N)=N/c2nc(CSc3ccccn3)cc(=O)[nH]2)cc1	?	6.4%	-0.3%	-12.0%	-84.6*	-3.1%
O=C1C(Cl)=C(N2CCOCC2)C(=O)N1CCc1ccccc1	-15.9%	0.1%	-6.3%	-8.4%	64.6	8.6%
COc1ccc(-c2noc(CC(=O)Nc3ccc(F)cc3F)n2)cc1	-24.1%	2.3%	2.7%	/	-31.5	/
CCc1ccc(-c2cc(C(=O)N3N=C(C(F)F)CC3(O)C(F)F)c3ccccc3n2)cc1 (stereo not given)	5.8%	9.4%	-4.3%	-29.5%	-87.2*	1.5%

Screening results as filed in PubChem.
